Reference: PubChem BioAssay (EPA / NIEHS)
Activity calls are given as the source filed them. How the source made its calls: active means hit-call score of the fitted dose curve at least 0.9, where 1 is the maximum; inactive means score below 0.9.

Columns and labels:
[1] = read-out: Matrix Metallopeptidase 9 (MMP9), MMP9 (gene 4318); assay: BSK_BF4T_MMP9: BioMAP Diversity Plus: BF4T Assay for Matrix Metallopeptidase 9 (MMP9) Biomarker Activity (AID 2284276); conditions: primary human bronchial epithelial cells with fibroblasts
Method: BSK_BF4T is a cell-based, multiplexed-readout assay that uses bronchial epithelial cells and dermal fibroblasts, a human vascular primary cell, with measurements taken at 24 hours after chemical dosing in a microplate: 96-well plate.BSK_BF4T_MMP9 is an assay component measured in the BSK_BF4T assay. It measures MMP-9 antibody related to regulation of gene expression using ELISA technology.Data from the assay component BSK_BF4T_MMP9 was analyzed at the endpoint, BSK_BF4T_MMP9, in the positive analysis fitting direction relative to DMSO as the negative control and baseline of activity. Using a type of binding reporter, gain or loss-of-signal activity can be used to understand protein changes. […]
(§1) The levels of cell surface (or secreted, indicated by the prefix "s") biomarker endpoints were measured by ELISA. Overt cytotoxicity to cells in confluent adherent cultures (all systems other than the BT system) was assessed by measuring total protein levels using sulforhodamine B (SRB) staining in parallel cultures at the time of biomarker measurements, indicated as SRB endpoints. For proliferation assays for adherent cell types, individual cell types are cultured at sub-confluence and relative cell numbers quantified by SRB staining at time points optimized for each system (48 h: 3C and CASM3C systems; 72 h: BT and HDF3CGF systems; 96 h: SAg system). […] Plates were read after 6 h.

[2] = read-out: Interleukin-8 (IL8), CXCL8 (gene 3576); assay: BSK_IMphg_IL8: BioMAP Diversity Plus: IMphg Assay for Interleukin-8 (IL8) Biomarker Activity (AID 2284277); conditions: primary human endothelial cells with macrophages
Method: BSK_IMphg is a cell-based, multiplexed-readout assay that uses venular endothelial cells and macrophages, a human vascular primary cell, with measurements taken at 24 hours after chemical dosing in a microplate: 96-well plate.BSK_IMphg_IL8 is an assay component measured in the BSK_IMphg assay. It measures IL-8 antibody related to regulation of gene expression using ELISA technology.Data from the assay component BSK_IMphg_IL8 was analyzed at the endpoint, BSK_IMphg_IL8, in the positive analysis fitting direction relative to DMSO as the negative control and baseline of activity. Using a type of binding reporter, gain or loss-of-signal activity can be used to understand protein changes. […]
as §1

[3] = read-out: Intercellular Adhesion Molecule 1 (ICAM1), ICAM1 (gene 3383); assay: BSK_BE3C_ICAM1: BioMAP Diversity Plus: BE3C Assay for Intercellular Adhesion Molecule 1 (ICAM1) Biomarker Activity (AID 2284278); conditions: primary human bronchial epithelial cells
In short: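 ELISA read-out of ICAM-1 on human lung bronchial epithelial primary cells, 24 h post-dosing; positive-direction curve fit, DMSO = baseline. SRB total-protein staining of parallel cultures flagged overt cytotoxicity.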

[4] = read-out: Interferon-inducible T-cell alpha chemoattractant (ITAC), CXCL11 (gene 6373); assay: BSK_BE3C_ITAC: BioMAP Diversity Plus: BE3C Assay for Interferon-inducible T-cell alpha chemoattractant (ITAC) Biomarker Activity (AID 2284279); conditions: primary human bronchial epithelial cells
In short: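 Steps: dose human bronchial epithelial cells with chemical; incubate 24 h; measure I-TAC by ELISA; fit endpoint in positive direction against DMSO control. Cytotoxicity was checked in parallel cultures by SRB staining at harvest.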

[5] = read-out: Interleukin-8 (IL8), CXCL8 (gene 3576); assay: BSK_BE3C_IL8: BioMAP Diversity Plus: BE3C Assay for Interleukin-8 (IL8) Biomarker Activity (AID 2284280); conditions: primary human bronchial epithelial cells
In short: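 Measured at 24 h after treatment, IL-8 from human primary bronchial epithelial cells is determined by ELISA, and the response is modelled as increasing relative to DMSO negative control.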

[6] = read-out: Epidermal growth factor receptor (EGFR), EGFR (gene 1956); assay: BSK_BE3C_EGFR: BioMAP Diversity Plus: BE3C Assay for Epidermal growth factor receptor (EGFR) Biomarker Activity (AID 2284281); conditions: primary human bronchial epithelial cells
In short: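 Measured 24 h after dosing in primary human bronchial epithelial cultures, EGFR was read by ELISA; gain of signal over DMSO control defined activity.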

[7] = read-out: KRT18 (gene 3875); assay: BSK_BE3C_Keratin818: BioMAP Diversity Plus: BE3C Assay for Keratin 818 Biomarker Activity (AID 2284282); conditions: primary human bronchial epithelial cells
In short: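 ELISA read-out of Keratin 8/18 in BE3C human bronchial epithelial cultures, 24 h post-dosing; positive-direction fit vs DMSO baseline.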

[8] = read-out: Matrix Metallopeptidase 9 (MMP9), MMP9 (gene 4318); assay: BSK_BE3C_MMP9: BioMAP Diversity Plus: BE3C Assay for Matrix Metallopeptidase 9 (MMP9) Biomarker Activity (AID 2284283); conditions: primary human bronchial epithelial cells
In short: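 Cells were dosed, incubated 24 h, then assayed for MMP-9 by ELISA; activity was fitted upward against DMSO. The system used human lung primary bronchial epithelial cells, with SRB total-protein staining run alongside for cytotoxicity.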

[9] = read-out: Plasminogen activator inhibitor-1 (PAI1), SERPINE1 (gene 5054); assay: BSK_CASM3C_PAI1: BioMAP Diversity Plus: CASM3C Assay for Plasminogen activator inhibitor-1 (PAI1) Biomarker Activity (AID 2284284); conditions: primary human coronary artery smooth muscle cells;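 further: PAI-1 protein level measured by ELISA 24 h after dosing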
[10] = read-out: Monocyte Chemoattractant Protein-1 (MCP1), CCL2 (gene 6347); assay: BSK_hDFCGF_MCP1: BioMAP Diversity Plus: hDFCGF Assay for Monocyte Chemoattractant Protein-1 (MCP1) Biomarker Activity (AID 2284285); conditions: primary human foreskin fibroblasts
In short: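 MCP-1 ELISA readout was taken 24 hours after dosing primary human dermal fibroblasts in the hDFCGF system, with DMSO as baseline. Parallel sulforhodamine B staining of total protein tracked overt cytotoxicity.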

Measured: outcome

Cn1cnc([N+](=O)[O-])c1Sc1ncnc2nc[nH]c12
inactive: all assays above
